# ChEMBL document CHEMBL2218924, “A broad activity screen in support of a chemogenomic map for kinase signalling research and drug discovery” (Biochem J, 2013)
# Experiments:
# [1] = molecular target: T1, Dual specificity mitogen-activated protein kinase kinase 6 (Homo sapiens) (UniProt P52564); conditions: at 1 µM
# T1 sequence (whole entry): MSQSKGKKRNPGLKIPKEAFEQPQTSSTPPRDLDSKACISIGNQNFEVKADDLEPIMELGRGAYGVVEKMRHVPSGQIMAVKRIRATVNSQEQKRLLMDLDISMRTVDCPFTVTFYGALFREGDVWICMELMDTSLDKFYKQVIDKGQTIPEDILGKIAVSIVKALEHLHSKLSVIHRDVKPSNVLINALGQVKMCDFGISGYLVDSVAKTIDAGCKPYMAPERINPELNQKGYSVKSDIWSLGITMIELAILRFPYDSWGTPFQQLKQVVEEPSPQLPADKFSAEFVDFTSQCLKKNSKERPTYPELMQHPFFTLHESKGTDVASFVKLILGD
# [2] = molecular target: T1, Dual specificity mitogen-activated protein kinase kinase 6 (Homo sapiens); conditions: at 10 µM
# [3] = molecular target: T2, Dual specificity mitogen-activated protein kinase kinase 7 (Homo sapiens) (UniProt O14733); conditions: at 10 µM
# T2 sequence (whole entry): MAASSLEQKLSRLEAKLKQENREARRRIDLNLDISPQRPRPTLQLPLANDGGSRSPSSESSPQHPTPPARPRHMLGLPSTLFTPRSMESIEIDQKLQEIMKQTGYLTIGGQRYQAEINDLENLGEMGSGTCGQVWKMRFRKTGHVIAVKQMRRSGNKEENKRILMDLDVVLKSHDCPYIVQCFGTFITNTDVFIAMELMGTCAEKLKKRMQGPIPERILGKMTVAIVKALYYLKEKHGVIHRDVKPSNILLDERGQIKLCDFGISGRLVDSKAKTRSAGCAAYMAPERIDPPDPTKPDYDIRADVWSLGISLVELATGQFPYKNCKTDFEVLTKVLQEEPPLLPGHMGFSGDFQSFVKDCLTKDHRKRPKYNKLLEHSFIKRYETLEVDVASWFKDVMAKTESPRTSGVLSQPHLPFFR
# [4] = molecular target: Myosin light chain kinase, smooth muscle (Homo sapiens) (UniProt Q15746); conditions: at 1 µM
# [5] = molecular target: Myosin light chain kinase, smooth muscle (Homo sapiens) (UniProt Q15746); conditions: at 10 µM
# [6] = molecular target: Mitogen-activated protein kinase kinase kinase 9 (Homo sapiens) (UniProt P80192); conditions: at 1 µM
# [7] = molecular target: Mitogen-activated protein kinase kinase kinase 9 (Homo sapiens) (UniProt P80192); conditions: at 10 µM
# [8] = molecular target: Serine/threonine-protein kinase MRCK beta (Homo sapiens) (UniProt Q9Y5S2); conditions: at 1 µM
# [9] = molecular target: Serine/threonine-protein kinase MRCK beta (Homo sapiens) (UniProt Q9Y5S2); conditions: at 10 µM
# [10] = molecular target: Ribosomal protein S6 kinase alpha-4 (Homo sapiens) (UniProt O75676); conditions: at 1 µM
# [11] = molecular target: Ribosomal protein S6 kinase alpha-4 (Homo sapiens) (UniProt O75676); conditions: at 10 µM
# [12] = molecular target: SRSF protein kinase 3 (Homo sapiens) (UniProt Q9UPE1); conditions: at 1 µM
# [13] = molecular target: T3, Serine/threonine-protein kinase 4 (Homo sapiens) (UniProt Q13043); conditions: at 1 µM
# T3 sequence (whole entry): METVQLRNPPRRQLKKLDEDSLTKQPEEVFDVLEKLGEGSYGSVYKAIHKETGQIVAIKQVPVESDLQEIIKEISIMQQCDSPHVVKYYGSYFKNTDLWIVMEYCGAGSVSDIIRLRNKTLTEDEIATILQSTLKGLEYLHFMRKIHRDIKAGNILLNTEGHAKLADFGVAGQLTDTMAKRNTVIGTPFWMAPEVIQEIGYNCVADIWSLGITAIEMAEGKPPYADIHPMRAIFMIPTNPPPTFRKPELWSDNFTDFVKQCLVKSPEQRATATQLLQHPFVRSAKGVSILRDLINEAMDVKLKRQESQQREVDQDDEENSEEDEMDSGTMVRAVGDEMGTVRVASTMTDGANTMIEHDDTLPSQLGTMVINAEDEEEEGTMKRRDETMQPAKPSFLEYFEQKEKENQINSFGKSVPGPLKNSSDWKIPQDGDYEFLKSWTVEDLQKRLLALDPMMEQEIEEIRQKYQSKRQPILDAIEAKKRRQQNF
# [14] = molecular target: Serine/threonine-protein kinase MRCK alpha (Homo sapiens) (UniProt Q5VT25); conditions: at 1 µM
# [15] = molecular target: Serine/threonine-protein kinase MRCK alpha (Homo sapiens) (UniProt Q5VT25); conditions: at 10 µM
# [16] = molecular target: Ribosomal protein S6 kinase alpha-5 (Homo sapiens) (UniProt O75582); conditions: at 1 µM
# [17] = molecular target: Ribosomal protein S6 kinase alpha-5 (Homo sapiens) (UniProt O75582); conditions: at 10 µM
# [18] = molecular target: SRSF protein kinase 3 (Homo sapiens) (UniProt Q9UPE1); conditions: at 10 µM
# [19] = molecular target: T2, Dual specificity mitogen-activated protein kinase kinase 7 (Homo sapiens); conditions: at 1 µM
# [20] = molecular target: T3, Serine/threonine-protein kinase 4 (Homo sapiens); conditions: at 10 µM
# Serine/threonine-protein kinase MRCK alpha (Homo sapiens), sequence (Q5VT25 whole entry): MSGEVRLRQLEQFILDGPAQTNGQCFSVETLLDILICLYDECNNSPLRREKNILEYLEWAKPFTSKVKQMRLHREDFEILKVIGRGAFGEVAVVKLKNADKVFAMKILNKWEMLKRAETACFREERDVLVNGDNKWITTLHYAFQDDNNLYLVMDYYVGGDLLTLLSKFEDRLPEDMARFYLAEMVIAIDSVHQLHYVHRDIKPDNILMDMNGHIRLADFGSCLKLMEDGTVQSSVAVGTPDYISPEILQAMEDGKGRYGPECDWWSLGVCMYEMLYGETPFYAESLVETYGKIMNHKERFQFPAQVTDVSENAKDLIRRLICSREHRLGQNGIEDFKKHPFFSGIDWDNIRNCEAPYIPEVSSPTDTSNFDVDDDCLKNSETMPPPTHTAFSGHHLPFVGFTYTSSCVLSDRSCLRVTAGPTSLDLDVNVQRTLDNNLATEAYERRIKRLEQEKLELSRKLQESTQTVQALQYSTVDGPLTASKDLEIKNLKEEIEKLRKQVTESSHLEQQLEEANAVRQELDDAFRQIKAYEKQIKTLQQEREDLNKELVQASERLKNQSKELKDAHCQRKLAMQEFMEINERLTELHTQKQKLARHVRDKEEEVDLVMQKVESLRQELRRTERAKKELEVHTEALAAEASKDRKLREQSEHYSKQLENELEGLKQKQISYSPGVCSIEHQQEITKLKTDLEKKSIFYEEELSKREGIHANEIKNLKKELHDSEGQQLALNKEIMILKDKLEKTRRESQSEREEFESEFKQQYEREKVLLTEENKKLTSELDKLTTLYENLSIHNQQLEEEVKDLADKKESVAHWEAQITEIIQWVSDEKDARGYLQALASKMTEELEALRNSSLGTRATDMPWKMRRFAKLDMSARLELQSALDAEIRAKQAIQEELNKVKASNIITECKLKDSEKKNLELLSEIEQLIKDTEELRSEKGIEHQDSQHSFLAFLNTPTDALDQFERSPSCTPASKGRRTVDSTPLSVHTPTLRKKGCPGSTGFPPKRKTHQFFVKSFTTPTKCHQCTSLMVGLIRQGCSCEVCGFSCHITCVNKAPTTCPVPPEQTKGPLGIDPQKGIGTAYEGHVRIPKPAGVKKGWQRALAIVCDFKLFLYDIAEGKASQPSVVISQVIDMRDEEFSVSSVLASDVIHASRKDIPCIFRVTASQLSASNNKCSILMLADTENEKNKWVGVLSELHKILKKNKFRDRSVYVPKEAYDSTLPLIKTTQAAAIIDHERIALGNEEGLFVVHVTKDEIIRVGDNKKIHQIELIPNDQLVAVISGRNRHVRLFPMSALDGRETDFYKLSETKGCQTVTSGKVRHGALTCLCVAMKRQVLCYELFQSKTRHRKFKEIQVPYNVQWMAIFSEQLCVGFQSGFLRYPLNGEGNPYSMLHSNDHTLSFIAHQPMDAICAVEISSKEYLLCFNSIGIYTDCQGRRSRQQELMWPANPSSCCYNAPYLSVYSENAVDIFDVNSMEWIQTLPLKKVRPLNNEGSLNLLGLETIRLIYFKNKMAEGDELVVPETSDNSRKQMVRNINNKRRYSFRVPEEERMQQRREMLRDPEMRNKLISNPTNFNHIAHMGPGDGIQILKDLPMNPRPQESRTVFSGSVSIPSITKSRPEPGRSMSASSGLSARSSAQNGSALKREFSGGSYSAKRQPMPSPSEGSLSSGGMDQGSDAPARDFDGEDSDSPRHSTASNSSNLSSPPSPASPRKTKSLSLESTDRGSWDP
# Myosin light chain kinase, smooth muscle (Homo sapiens), sequence (Q15746 whole entry): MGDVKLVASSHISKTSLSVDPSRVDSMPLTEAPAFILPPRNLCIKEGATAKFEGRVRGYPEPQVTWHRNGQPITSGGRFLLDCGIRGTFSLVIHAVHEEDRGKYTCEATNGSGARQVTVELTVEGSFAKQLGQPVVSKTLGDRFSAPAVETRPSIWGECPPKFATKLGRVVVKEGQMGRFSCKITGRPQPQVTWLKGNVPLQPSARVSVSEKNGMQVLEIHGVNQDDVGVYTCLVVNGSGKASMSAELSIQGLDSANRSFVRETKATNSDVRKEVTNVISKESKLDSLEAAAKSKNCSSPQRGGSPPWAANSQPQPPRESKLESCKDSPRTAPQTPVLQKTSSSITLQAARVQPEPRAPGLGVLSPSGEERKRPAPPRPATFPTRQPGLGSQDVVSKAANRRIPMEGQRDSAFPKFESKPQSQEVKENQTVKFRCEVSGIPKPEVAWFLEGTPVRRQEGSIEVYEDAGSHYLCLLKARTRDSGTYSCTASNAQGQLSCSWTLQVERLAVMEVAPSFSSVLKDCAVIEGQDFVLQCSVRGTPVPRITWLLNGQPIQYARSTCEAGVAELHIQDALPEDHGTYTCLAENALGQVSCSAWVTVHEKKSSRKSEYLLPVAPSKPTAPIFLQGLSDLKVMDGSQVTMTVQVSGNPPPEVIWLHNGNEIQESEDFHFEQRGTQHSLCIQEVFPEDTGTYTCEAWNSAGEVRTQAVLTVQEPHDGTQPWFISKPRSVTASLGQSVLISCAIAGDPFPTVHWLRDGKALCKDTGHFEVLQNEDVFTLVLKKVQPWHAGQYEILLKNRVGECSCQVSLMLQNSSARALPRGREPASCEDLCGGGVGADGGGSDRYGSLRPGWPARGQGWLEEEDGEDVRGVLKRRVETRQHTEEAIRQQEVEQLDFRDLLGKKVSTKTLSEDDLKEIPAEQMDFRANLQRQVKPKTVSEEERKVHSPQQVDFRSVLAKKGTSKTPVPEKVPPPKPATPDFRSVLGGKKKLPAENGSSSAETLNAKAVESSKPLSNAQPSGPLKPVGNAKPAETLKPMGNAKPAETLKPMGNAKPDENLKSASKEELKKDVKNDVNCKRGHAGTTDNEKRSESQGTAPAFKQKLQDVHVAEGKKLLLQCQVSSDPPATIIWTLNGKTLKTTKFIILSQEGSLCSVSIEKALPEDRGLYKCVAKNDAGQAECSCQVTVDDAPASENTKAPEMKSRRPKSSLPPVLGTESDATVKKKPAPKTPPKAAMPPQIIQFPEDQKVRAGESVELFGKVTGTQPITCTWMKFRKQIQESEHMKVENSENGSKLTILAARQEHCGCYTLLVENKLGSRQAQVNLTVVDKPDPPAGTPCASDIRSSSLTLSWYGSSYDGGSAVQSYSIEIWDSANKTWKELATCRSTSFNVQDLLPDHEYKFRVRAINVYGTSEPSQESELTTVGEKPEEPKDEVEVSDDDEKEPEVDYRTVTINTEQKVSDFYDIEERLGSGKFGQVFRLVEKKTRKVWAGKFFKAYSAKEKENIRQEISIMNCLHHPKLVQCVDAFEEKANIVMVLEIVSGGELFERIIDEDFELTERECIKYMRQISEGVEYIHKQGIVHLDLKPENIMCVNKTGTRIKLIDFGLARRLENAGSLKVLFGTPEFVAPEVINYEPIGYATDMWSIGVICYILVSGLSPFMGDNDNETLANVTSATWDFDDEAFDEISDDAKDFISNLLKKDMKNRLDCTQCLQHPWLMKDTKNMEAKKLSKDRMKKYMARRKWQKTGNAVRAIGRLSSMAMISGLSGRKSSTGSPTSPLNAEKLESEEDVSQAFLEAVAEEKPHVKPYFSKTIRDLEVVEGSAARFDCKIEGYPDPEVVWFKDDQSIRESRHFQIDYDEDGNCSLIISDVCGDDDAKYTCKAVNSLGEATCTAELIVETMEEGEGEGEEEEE
# Mitogen-activated protein kinase kinase kinase 9 (Homo sapiens), sequence (P80192 whole entry, looked up): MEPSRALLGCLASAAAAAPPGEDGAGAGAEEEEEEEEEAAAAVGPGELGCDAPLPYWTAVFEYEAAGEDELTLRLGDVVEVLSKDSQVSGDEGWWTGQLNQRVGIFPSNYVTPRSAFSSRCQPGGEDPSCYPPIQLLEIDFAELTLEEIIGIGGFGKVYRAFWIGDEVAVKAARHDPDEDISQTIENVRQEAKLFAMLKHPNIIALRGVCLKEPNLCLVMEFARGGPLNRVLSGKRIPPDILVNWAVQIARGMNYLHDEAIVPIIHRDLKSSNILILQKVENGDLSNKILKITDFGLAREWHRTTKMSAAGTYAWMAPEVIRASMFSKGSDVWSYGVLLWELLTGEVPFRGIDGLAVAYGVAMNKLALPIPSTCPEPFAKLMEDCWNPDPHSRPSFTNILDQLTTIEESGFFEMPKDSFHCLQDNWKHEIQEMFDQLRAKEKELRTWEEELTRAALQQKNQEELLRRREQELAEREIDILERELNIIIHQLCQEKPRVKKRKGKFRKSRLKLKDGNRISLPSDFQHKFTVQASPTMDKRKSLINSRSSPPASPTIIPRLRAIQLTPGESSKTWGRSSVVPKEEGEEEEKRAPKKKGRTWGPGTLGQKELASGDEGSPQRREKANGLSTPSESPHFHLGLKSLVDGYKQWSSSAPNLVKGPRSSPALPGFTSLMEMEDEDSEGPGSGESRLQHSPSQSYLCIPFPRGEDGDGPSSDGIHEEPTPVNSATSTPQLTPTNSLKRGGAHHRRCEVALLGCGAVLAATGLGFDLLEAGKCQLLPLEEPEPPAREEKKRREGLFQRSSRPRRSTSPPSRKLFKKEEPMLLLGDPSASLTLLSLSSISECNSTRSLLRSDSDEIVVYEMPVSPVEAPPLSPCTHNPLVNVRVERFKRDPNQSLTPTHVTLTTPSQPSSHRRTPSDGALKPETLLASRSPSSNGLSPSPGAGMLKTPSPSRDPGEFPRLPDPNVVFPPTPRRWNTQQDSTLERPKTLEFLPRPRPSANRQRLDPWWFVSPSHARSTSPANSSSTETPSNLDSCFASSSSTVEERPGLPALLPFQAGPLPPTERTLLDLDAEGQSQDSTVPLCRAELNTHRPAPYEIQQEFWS
SMILES,residual activity [1],residual activity [2],residual activity [3],residual activity [4],residual activity [5],residual activity [6],residual activity [7],residual activity [8],residual activity [9],residual activity [10],residual activity [11],residual activity [12],residual activity [13],residual activity [14],residual activity [15],residual activity [16],residual activity [17],residual activity [18],residual activity [19],residual activity [20]
O=C(NC(NC(=S)Nc1ccc(F)c([N+](=O)[O-])c1)C(Cl)(Cl)Cl)C(c1ccccc1)c1ccccc1 (stereo not drawn),135%,80%,96%,103%,79%,102%,103%,97%,87%,95%,94%,98%,92%,,,,,,,
c1ccc(-c2cnc(Nc3ccc(OCCN4CCCC4)cc3)s2)cc1,77%,72%,,76%,58%,74%,22%,106%,109%,,,108%,,107%,106%,128%,106%,78%,,
NC(=O)Nc1sc(-c2ccc(F)cc2)cc1C(N)=O,97%,41%,44%,92%,31%,9%,1%,80%,50%,85%,46%,96%,28%,,,,,67%,96%,10%
O=c1cc(N2CCNCC2)oc2c(-c3ccccc3)cccc12,92%,89%,79%,93%,95%,88%,104%,93%,76%,93%,103%,103%,98%,86%,,,94%,89%,100%,99%
O=C(c1ccccc1)c1ccc(N2CCOCC2)cc1O,85%,79%,85%,88%,87%,,,91%,82%,88%,100%,113%,111%,100%,100%,,86%,,98%,116%
O=C1NC(=O)C(c2cn(CCCO)c3ncccc23)=C1c1cnccn1,85%,77%,99%,84%,78%,75%,55%,,,,,,77%,,,,,,100%,60%
N#Cc1c(NC(=O)c2cccc3ccccc23)sc2c1CCCC2,93%,85%,82%,,83%,96%,95%,100%,,,99%,,,,,,,,88%,
NC(=O)c1ccc(-c2nc(-c3ccc4c(c3)OCCO4)c(-c3ccccn3)[nH]2)cc1,97%,58%,95%,,,94%,79%,95%,92%,,,,90%,,,120%,124%,,91%,118%
O=c1c(-c2ccc(F)cc2)c(-c2ccncc2)[nH]n1-c1ccc(Cl)cc1,74%,0%,22%,,,,,,,,,,,119%,,,,,77%,
Fc1ccc(-c2nc3n(c2-c2ccncc2)CCS3)cc1,61%,9%,83%,,,,,99%,98%,95%,85%,,,,,,,,82%,
O=C1Nc2ccc(Cl)cc2/C1=C/c1cc(Cl)c(O)c(Cl)c1,82%,38%,61%,39%,37%,56%,18%,80%,67%,84%,51%,100%,41%,99%,96%,,,71%,95%,12%
N#C/C(=C1/Nc2ccccc2S1)c1ccnc(NCCc2cccnc2)n1,84%,39%,42%,96%,73%,48%,9%,,,,,,81%,,,112%,68%,,67%,84%
COc1ccc(COc2ccc(Cc3cnc(N)nc3N)cc2OC)cc1,78%,80%,80%,,,,,,,,,111%,,,,131%,109%,82%,113%,77%
O=c1cc(N2CCOCC2)oc2c1ccc1ccccc12,92%,86%,94%,92%,77%,96%,101%,95%,78%,,105%,,91%,105%,99%,125%,103%,70%,102%,97%
Cn1c2ccccc2c2c3c(c4c5ccccc5n(CCC#N)c4c21)CNC3=O,0%,1%,34%,16%,11%,2%,2%,74%,64%,2%,5%,,1%,,79%,3%,2%,,52%,2%
CC(C)[C@H](CO)Nc1nc(Nc2cc(N)cc(Cl)c2)c2ncn(C(C)C)c2n1,93%,78%,,82%,29%,,,100%,90%,,51%,40%,82%,122%,,118%,76%,12%,95%,47%
O=C1Cc2c([nH]c3ccc([N+](=O)[O-])cc23)-c2ccccc2N1,79%,77%,,,,7%,5%,48%,57%,,,100%,33%,60%,79%,108%,107%,100%,73%,30%
Nc1n[nH]c2nc3ccccc3nc12,95%,84%,81%,95%,69%,82%,41%,86%,92%,,,,76%,,,,86%,,88%,94%
O=C1NC(=O)c2c1c1c3ccccc3[nH]c1n1cncc21,69%,21%,27%,11%,8%,33%,12%,82%,79%,53%,29%,82%,40%,99%,90%,63%,48%,63%,42%,21%
O=C1Cc2c([nH]c3ccc(Br)cc23)-c2ccccc2N1,100%,77%,62%,89%,58%,22%,4%,72%,52%,82%,63%,98%,44%,,,,,87%,95%,35%
COc1cc2nccc(Oc3ccc(NC(=S)NC(=O)c4ccccc4C)cc3)c2cc1OC,65%,71%,87%,67%,80%,63%,41%,84%,67%,87%,93%,,81%,,124%,137%,102%,,93%,86%
CC(C)(C)n1nc(Cc2cccc3ccccc23)c2c(N)ncnc21,57%,38%,94%,73%,87%,68%,18%,99%,86%,95%,,116%,90%,95%,119%,120%,93%,80%,98%,58%
Nc1ncnc2c1cnn2-c1ccccc1,79%,91%,94%,86%,84%,83%,57%,95%,83%,,86%,,97%,,,,,23%,97%,
CSc1nc(-c2ccc(F)cc2)c(-c2ccnc(NC(C)c3ccccc3)c2)[nH]1 (stereo not drawn),70%,-2%,48%,,68%,99%,85%,,89%,100%,84%,,,,,,,86%,99%,
CCN(CC)CCNC(=O)c1c(C)[nH]c(/C=C2\C(=O)Nc3ccc(Cl)cc32)c1C,66%,46%,81%,9%,3%,24%,4%,,,42%,15%,98%,12%,,,80%,31%,61%,,5%
O=C(Nc1nc2ccccc2n1CCN1CCOCC1)c1cccc([N+](=O)[O-])c1,73%,137%,87%,78%,83%,77%,75%,88%,83%,,,,88%,,,124%,,,75%,77%
O=C(O)/C=C/c1cc(Br)c(Br)c(Br)c1Br,99%,84%,71%,94%,22%,93%,72%,106%,90%,102%,64%,124%,97%,,,,102%,100%,,97%
O=C(CCCc1ccc(-c2ccccc2F)cc1)Nc1ccc(O)cc1,98%,75%,85%,102%,82%,91%,89%,108%,105%,110%,100%,105%,80%,107%,136%,110%,104%,94%,89%,107%
